Test [1] is described as follows: qHTS assay to identify small molecule inhibitors of chordoma cells - UCH-1 (AID 1259355). Note: nearly all actives have a fitted effect of over 55% in size. In short, it runs like this: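 Screening used approved and investigational drugs in 15-point titration against 800 seeded cells per well. A fixed combination of auranofin with camptothecin, doxorubicin, rubitecan and topotecan followed compound addition, and growth was scored by CellTiter-Glo after 48hr.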

Test [2] in a line: qHTS assay to identify small molecule inhibitors of chordoma cells - UCH-2 (AID 1259356). Note: series mostly up to about 46 µM. In general terms: qHTS replaces the single test concentration by a dilution series.
A short description of test [3]: P-glycoprotein substrates identified in KB-8-5-11 adenocarcinoma cell line, qHTS therapeutic library screen (AID 1346987). Note: nearly all actives have a fitted effect of over 65% in size. Note: potency is the fitted concentration of half-maximal effect. Conditions: outcome: dose series up to 44.5 µM unless noted. The essentials: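 Luminescence from CellTiter-Glo, read 5 min after addition, quantified survival of KB-8-5-11 (P-gp-overexpressing) cells exposed to compounds for 72 h. AC50 was derived from concentration-response curves.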

Results filed as inconclusive are left out. Values without a mark were called inactive. Activity calls are given as the source filed them. Calls come from the whole dose curve; as a rule, active = well fitted curve in the direction sought with a large enough effect; inconclusive = small, poorly fitted or top-dose-only effect, or another doubt; inactive = no such curve, though single readings can be large; an effect the other way counts as inactive or inconclusive.
% is set by controls: 0 for no effect and ±100 for the full control effect.

With `NC[C@@H]1O[C@H](O[C@H]2[C@@H](O)[C@H](O[C@@H]3[C@@H](O)[C@H](N)C[C@H](N)[C@H]3O[C@H]3O[C@H](CO)[C@@H](O)[C@H](O)[C@H]3N)O[C@@H]2CO)[C@H](N)[C@@H](O)[C@@H]1O`, the Potency entry in test [1], in test [2] and in test [3] was “inactive” each time.
As for `CCCCCCCCCCCC(=O)N(CCO)CCO`, the Potency entry in test [1], in test [2] and in test [3] was “inactive” each time.
Consider `CN(C)C=Nc1c(I)cc(I)c(CCC(=O)O)c1I`, for which the Potency result in test [1], in test [2] and in test [3] was “inactive” throughout.
With `CCN(CC)C(=O)[C@]1(c2ccccc2)C[C@@H]1CN`, the Potency result in test [1], in test [2] and in test [3] was “inactive” throughout.
On to `CCN(CC)CCOC(=O)c1cccnc1`, for which the Potency entry in test [1], in test [2] and in test [3] was “inactive” throughout.
`CS(=O)(=O)OCC(O)C(O)COS(C)(=O)=O` (centres undefined): the Potency entry in test [1], in test [2] and in test [3] was “inactive” each time.
For `COc1ccc(/C=C/C(=O)O)cc1`, the Potency result in test [1], in test [2] and in test [3] was “inactive” throughout.
For the compound `C=C1CC[C@H](O)C/C1=C\C=C1/CCC[C@]2(C)[C@@H]([C@H](C)CCCC(C)C)CC[C@@H]12`, the Potency entry in test [1], in test [2] and in test [3] was “inactive” throughout.
As to `NC(=O)Oc1ccc(Cc2ccccc2)cc1`, the Potency entry in test [1], in test [2] and in test [3] was “inactive” each time.
Regarding `CC/C=C\C/C=C\C/C=C\C/C=C\C/C=C\C/C=C\CCC(=O)O`, the Potency entry in test [1], in test [2] and in test [3] was “inactive” each time.
Take `FC(F)(F)C(F)(F)C(F)(F)C(F)(F)C(F)(F)C(F)(F)F`: the Potency result in test [1], in test [2] and in test [3] was “inactive” in each case.
With `O=C(CCCCCCCCCCCCC1CCCC1)Nc1ccc(S(=O)(=O)c2ccc(NC(=O)CCCCCCCCCCCCC3CCCC3)cc2)cc1`, the Potency entry in test [1], in test [2] and in test [3] was “inactive” in each case.
Regarding `OC[C@H]1OC([S-])[C@H](O)[C@@H](O)[C@@H]1O.[Au+]` (some centres undefined), the Potency entry in test [1], in test [2] and in test [3] was “inactive” each time.
For the compound `CC(C)C[C@H](NC(=O)[C@@H](Cc1c[nH]c2ccccc12)NC(=O)[C@H](Cc1ccc(O)cc1)NC(=O)[C@H](CO)NC(=O)[C@H](Cc1c[nH]c2ccccc12)NC(=O)[C@H](Cc1cnc[nH]1)NC(=O)[C@@H]1CCC(=O)N1)C(=O)N[C@@H](CCCN=C(N)N)C(=O)N1CCC[C@@H]1C(=O)NCC(N)=O`, the Potency entry in test [1], in test [2] and in test [3] was “inactive” each time.
`CC1(C)S[C@@H]2[C@H](N3C(=O)C(c4ccccc4)NC3(C)C)C(=O)N2[C@H]1C(=O)O` (some centres undefined): the Potency entry in test [1], in test [2] and in test [3] was “inactive” in each case.
Regarding `O=C(CO)[C@@H](O)[C@H](O)[C@@H](O)C(=O)O`, the Potency entry in test [1], in test [2] and in test [3] was “inactive” each time.
For the compound `Cc1cc(C)c(NC(=O)C[C@H](CC(=O)O)c2cccc3ccccc23)c(C(=O)N2CCC3(CCCC3)CC2)c1`, the activity, negative = inhibition in test [1] was -1.62% [at 1.88 µM]. Also, the Potency result in test [2] and in test [3] was “inactive” each time.
For `CCCCC(O)c1ccccc1` (centres undefined), the Potency entry in test [1], in test [2] and in test [3] was “inactive” throughout.
Consider `CC1=C[C@H](O)CC(C)(C)[C@H]1/C=C/C(C)=C/C=C/C(C)=C/C=C/C=C(C)/C=C/C=C(C)/C=C/C1=C(C)C[C@@H](O)CC1(C)C`, for which the Potency entry in test [1], in test [2] and in test [3] was “inactive” in each case.
Consider `CCCCCc1ccc(C)cc1O`, for which the Potency entry in test [1], in test [2] and in test [3] was “inactive” each time.
Consider `O=[n+]1ccn([O-])c2ccccc21`, for which the Potency result in test [1], in test [2] and in test [3] was “inactive” each time.
For the compound `O=C(O)CN(CC(=O)O)CC1=CC2C(=CC1=O)Oc1cc(O)c(CN(CC(=O)O)CC(=O)O)cc1C21OC(=O)c2ccccc21` (centres undefined), the Potency entry in test [1], in test [2] and in test [3] was “inactive” throughout.
Take `O=C1CCC(=O)N1CO`: the Potency result in test [1], in test [2] and in test [3] was “inactive” throughout.
With `O=C(O[C@H]1CN2CCC1CC2)N1CCc2ccccc2[C@@H]1c1ccccc1`, the Potency result in test [1], in test [2] and in test [3] was “inactive” in each case.
As to `O=C(/C=C/c1cccc(F)c1)NC1CC1`, the Potency entry in test [1], in test [2] and in test [3] was “inactive” each time.
Regarding `CC(C)(CO)[C@@H](O)C(=O)NCCC(=O)NCCSSCCNC(=O)CCNC(=O)[C@H](O)C(C)(C)CO`, the Potency entry in test [1], in test [2] and in test [3] was “inactive” each time.
As to `C[C@H]1[C@@H](OC(=O)CCC(=O)O)O[C@@H]2OC3(C)CC[C@H]4[C@H](C)CC[C@@H]1[C@@]24OO3`, the Potency result in test [1] and in test [2] was “inactive” in each case. Moreover, the Potency in test [3] is 4.61 µM (active).
`C[C@@H]1C/C=C/C=C/C=C/C=C/[C@H](O[C@@H]2O[C@H](C)[C@@H](O)[C@H](N)[C@@H]2O)C[C@@H]2O[C@](O)(C[C@@H](O)C[C@H]3O[C@@H]3/C=C/C(=O)O1)C[C@H](O)[C@H]2C(=O)O`: the Potency result in test [1], in test [2] and in test [3] was “inactive” each time.
For the compound `c1ccc2c(c1)OCC(CN1CCCCC1)O2` (centres undefined), the Potency entry in test [1], in test [2] and in test [3] was “inactive” each time.
As for `C/C(=C\C(=O)OCCCCCCCCC(=O)O)C[C@@H]1OC[C@H](C[C@@H]2O[C@H]2[C@@H](C)[C@H](C)O)[C@@H](O)[C@H]1O`, the Potency result in test [1], in test [2] and in test [3] was “inactive” each time.
For the compound `C[Se]CC[C@H](N)C(=O)O`, the Potency entry in test [1], in test [2] and in test [3] was “inactive” throughout.
Take `CCOc1cc(-c2nccc3cc(OC)c(OC)cc23)cc(OCC)c1OCC`: the Potency entry in test [1] and in test [2] was “inactive” throughout. Besides, in test [3], the Potency is 13 µM (active).
For `O=C(OC1C[C@@H]2CC3C[C@H](C1)N2CC3=O)c1c[nH]c2ccccc12` (some centres undefined), the Potency entry in test [1], in test [2] and in test [3] was “inactive” throughout.
Turning to `CC(C)(C)c1ccc2c(S(=O)(=O)O)c(C(C)(C)C)ccc2c1`, the Potency entry in test [1], in test [2] and in test [3] was “inactive” throughout.
As for `OC/C=C/c1ccccc1`, the Potency result in test [1], in test [2] and in test [3] was “inactive” throughout.
For the compound `CC12CCC(C1)C(C)(C)C2=O` (centres undefined), the Potency entry in test [1], in test [2] and in test [3] was “inactive” in each case.
As to `CC1CC(OC(=O)C(O)c2ccccc2)CC(C)(C)C1` (centres undefined), the Potency result in test [1], in test [2] and in test [3] was “inactive” in each case.
For the compound `CCOC(C)OCC`, the Potency entry in test [1], in test [2] and in test [3] was “inactive” throughout.

The values are drawn from PubChem BioAssay (NCATS).
